In PubChem BioAssay:
Activity calls are given as the source filed them.

Assays:
[1] = test system: Plasmodium falciparum Sir2 (PF13_0152, Sir2A); test: Plasmodium falciparum Sir2A binding compounds – biochemical, small-molecule microarray, 635 nm fluorescence, primary screen (AID 1098); conditions: fluorescence 635 nm, higher = more signal;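 further: score merges spot fluorescence intensity with its signal-to-noise ratio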
[2] = probe aDKK1 binding to arrayed compounds – biochemical, biotinylated probe, 635/667 nm fluorescence, primary screen (AID 1099); conditions: small-molecule microarray, higher = more signal;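 further: score merges 667nm spot fluorescence with signal to noise across triplicate slides; reference of the scale not given here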
[3] = probe aCHRDL2 binding to arrayed compounds – biochemical, biotinylated probe, 635/667 nm fluorescence, primary screen (AID 1100); conditions: small-molecule microarray, higher = more signal
[4] = change in splice reporter luminescence, either direction, cell-based, HEK293, spliceosome inhibition project, primary screen (AID 1101); conditions: HEK293 splicing luciferase reporter, 24 h, higher = more signal, called active from +8 up or from −8 down;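 further: HEK293 cells carrying a splicing-competent luciferase reporter gene; test concentration not given here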
[5] = target: Fibroblast growth factor 10 (Homo sapiens) (UniProt O15520); test: compounds binding fibroblast growth factor 10 – biochemical, small-molecule microarray, 635 nm fluorescence, primary screen (AID 1102); conditions: FGF10 binding, fluorescence 635 nm, higher = more signal
Chain of Fibroblast growth factor 10 (Homo sapiens) (O15520 whole entry, looked up): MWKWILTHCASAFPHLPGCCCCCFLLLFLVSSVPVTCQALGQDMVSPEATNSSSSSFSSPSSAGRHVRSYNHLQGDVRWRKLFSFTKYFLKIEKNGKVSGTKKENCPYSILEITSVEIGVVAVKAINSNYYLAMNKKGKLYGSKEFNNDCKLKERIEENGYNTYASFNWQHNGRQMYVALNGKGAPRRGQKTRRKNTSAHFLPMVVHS

[6] = test system: glycogen synthase kinase-3 (GSK3A per assay name; protocol says GSK3B); test: compounds binding glycogen synthase kinase-3 – biochemical, small-molecule microarray, 635 nm fluorescence, GSK3A, primary screen (AID 1103); conditions: fluorescence 635 nm, higher = more signal; further: the record names both GSK3A and GSK3B
[7] = target: Epidermal growth factor receptor (Homo sapiens) (UniProt P00533); test: compounds binding epidermal growth factor receptor – biochemical, small-molecule microarray, 635 nm fluorescence, primary screen (AID 1104); conditions: EGFR binding, higher = more signal;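 further: score merges 667 nm emission intensity with spot signal to noise over triplicate slides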
Chain of Epidermal growth factor receptor (Homo sapiens) (P00533 whole entry, looked up): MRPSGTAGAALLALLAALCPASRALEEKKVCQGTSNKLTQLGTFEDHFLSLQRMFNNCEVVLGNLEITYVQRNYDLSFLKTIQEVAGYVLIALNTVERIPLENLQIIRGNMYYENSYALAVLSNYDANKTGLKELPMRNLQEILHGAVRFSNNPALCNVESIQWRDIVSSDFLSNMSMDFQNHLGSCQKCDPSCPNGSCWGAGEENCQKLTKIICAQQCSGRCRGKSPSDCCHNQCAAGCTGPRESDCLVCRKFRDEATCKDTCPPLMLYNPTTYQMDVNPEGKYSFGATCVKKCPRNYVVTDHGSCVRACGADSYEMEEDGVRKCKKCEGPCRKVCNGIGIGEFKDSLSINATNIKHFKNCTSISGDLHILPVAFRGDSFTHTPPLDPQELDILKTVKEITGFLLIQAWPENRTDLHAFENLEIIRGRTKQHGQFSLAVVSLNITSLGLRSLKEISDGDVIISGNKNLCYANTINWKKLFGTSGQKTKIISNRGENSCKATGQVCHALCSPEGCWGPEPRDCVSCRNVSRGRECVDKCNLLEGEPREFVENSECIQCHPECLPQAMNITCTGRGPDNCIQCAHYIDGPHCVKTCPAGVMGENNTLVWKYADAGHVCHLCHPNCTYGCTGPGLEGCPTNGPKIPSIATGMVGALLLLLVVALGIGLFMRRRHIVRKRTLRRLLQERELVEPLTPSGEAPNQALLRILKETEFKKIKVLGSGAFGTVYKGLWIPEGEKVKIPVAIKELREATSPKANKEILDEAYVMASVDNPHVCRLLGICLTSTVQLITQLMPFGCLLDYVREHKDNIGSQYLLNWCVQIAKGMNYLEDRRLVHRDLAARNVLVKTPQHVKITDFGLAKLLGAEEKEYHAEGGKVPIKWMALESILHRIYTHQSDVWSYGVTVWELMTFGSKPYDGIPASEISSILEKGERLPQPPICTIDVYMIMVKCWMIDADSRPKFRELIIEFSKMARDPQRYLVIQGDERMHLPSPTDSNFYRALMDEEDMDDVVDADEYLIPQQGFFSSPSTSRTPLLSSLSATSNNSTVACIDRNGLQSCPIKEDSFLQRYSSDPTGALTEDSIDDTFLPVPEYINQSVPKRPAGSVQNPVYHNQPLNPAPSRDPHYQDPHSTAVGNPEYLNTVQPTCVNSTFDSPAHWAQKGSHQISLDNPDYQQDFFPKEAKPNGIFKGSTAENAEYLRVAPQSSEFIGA

[8] = target: Follistatin-related protein 3 (Homo sapiens) (UniProt O95633); test: compounds binding follistatin-related protein 3 – biochemical, small-molecule microarray, 635 nm fluorescence, primary screen (AID 1105); conditions: FSTL3 binding, higher = more signal;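 further: score merges emission near 667 nm and signal to noise per printed spot across three slides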
Chain of Follistatin-related protein 3 (Homo sapiens) (O95633 whole entry, looked up): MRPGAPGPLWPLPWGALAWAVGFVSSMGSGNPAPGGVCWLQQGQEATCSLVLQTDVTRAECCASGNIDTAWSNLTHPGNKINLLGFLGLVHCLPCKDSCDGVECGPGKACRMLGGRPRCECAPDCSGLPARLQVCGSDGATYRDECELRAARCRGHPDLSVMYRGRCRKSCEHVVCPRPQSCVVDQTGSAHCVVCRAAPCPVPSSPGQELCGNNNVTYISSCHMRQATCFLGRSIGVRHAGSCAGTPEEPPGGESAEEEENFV

[9] = target: Dickkopf-related protein 1 (Homo sapiens) (UniProt O94907); test: small molecules binding DKK1 protein – biochemical, small-molecule microarray, 635 nm fluorescence scan, primary screen (AID 1106); conditions: higher = more signal;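 further: score merges emission near 667 nm with signal to noise over three replicate slides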
Chain of Dickkopf-related protein 1 (Homo sapiens) (O94907 whole entry, looked up): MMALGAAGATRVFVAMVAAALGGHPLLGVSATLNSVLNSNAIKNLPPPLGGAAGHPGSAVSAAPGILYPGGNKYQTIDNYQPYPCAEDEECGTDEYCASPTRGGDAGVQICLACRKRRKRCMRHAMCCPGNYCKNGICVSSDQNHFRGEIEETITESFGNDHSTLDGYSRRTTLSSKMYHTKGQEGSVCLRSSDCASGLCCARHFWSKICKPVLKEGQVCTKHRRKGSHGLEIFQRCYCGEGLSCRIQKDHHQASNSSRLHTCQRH

[10] = test system: Inhibin beta A chain (activin A); test: small molecules binding activin A – biochemical, small-molecule microarray, 635 nm fluorescence scan, primary screen (AID 1107); conditions: INHBA, higher = more signal;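 further: mouse activin A protein probed at 4.33 µg/mL on printed slides; score merges bound-protein fluorescence near 667 nm with spot signal-to-noise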

SMILES	composite z-score [1]	composite z-score [2]	composite z-score [3]	z-score [4]	composite z-score [5]	composite z-score [6]	composite z-score [7]	composite z-score [8]	composite z-score [9]	composite z-score [10]
COc1ccccc1CN1C(=O)c2ccccc2[C@@]2(Cc3ccccc3N(C(C)C)C2=O)[C@@H]1c1ccc(CO)cc1	0.139	-0.119	0.414	-0.938 (inactive)	-0.194	-0.467	-0.418	-0.119	-0.39	0.602
COC(=O)[C@H](C)NC(=O)CCC1CC(OC(=O)NCc2cccc3ccccc23)CC2(CCCC(COC(=O)NCCc3ccc(Cl)cc3)O2)O1 (stereo not given in full)	-0.0744	-0.299	-0.444	-0.875 (inactive)	0.794	0.69	0.381	0.494	0.302	-0.131
CC(C)CN1CCc2nc(-c3ccccc3)c3c(c2CC1)CO[C@@H](C)C3	-0.232	0.256	-0.469	0.00565 (inactive)	0.515	0.123	0.471	0.202	0.718	0.157
COc1cccc([C@H]2Oc3ccc(OC)cc3C(=NO[C@H](C)c3cn([C@@H]4COC[C@H]4O)nn3)[C@@H]2O)c1	0.53	-0.393	-0.381	-0.992 (inactive)	-0.481	-1.14	-0.0724	-0.525	0.0385	0.0726
CO[C@@H]1COC(=O)CC=C[C@@H](C)[C@@H]2C=C[C@H](O)[C@@H](COC(=O)CCC[C@H]1C)O2	0.686	-0.177	-0.899	-1.09 (inactive)	0.375	0.329	1.21	1.11	1.25	1.45
CC(C)(C)OC(=O)CC[C@]1(C(=O)NCc2ccccc2)N=C(c2ccc(OCCCO)cc2)O[C@H]1c1ccccc1	1.73	-0.0749	0.574	0.351 (inactive)	0.686	1.24	0.0167	-0.136	-0.402	-0.285
COC(=O)[C@@H]1N=C(c2ccc(OCCCO)cc2)O[C@@H]1c1ccccc1N=[N+]=[N-]	1.47	1.14	1.37	-1.99 (inactive)	0.046	0.981	-0.356	-0.0503	-0.68	1.08
COc1ccc([Si](C)(C)[C@@H]2[C@@H](CCO)O[C@]3(C(=O)N(Cc4ccc(NC(C)=O)cc4)c4ccccc43)[C@H]2C)cc1	1.23	-0.173	0.0018	-2.27 (inactive)	0.779	1.28	1.28	0.951	-0.0026	0.387
CCN1C(=O)[C@H]2[C@H]3[C@H](O)[C@H](O)CC(=NOC[C@@H](C)[C@H](OCc4ccccc4)C(C)C)[C@@H]3CC[C@H]2C1=O	1.16	-0.035	-0.171	0.879 (inactive)	0.405	0.254	0.108	0.284	0.132	0.359
O=C1C[C@@H](O)[C@@H](O)[C@@H]2[C@@H]3C(=O)N(C4CCCCC4)C(=O)[C@@H]3CC[C@H]12	0.523	-0.376	-0.711	0.804 (inactive)	0.438	0.919	0.634	0.553	0.718	-0.294
CCOC(=O)[C@H](Cc1ccccc1)NC(=O)CCC1CC(OC(=O)NCCc2ccc(F)cc2)CC2(CCCC(COC(=O)NCC(c3ccccc3)c3ccccc3)O2)O1 (stereo not given in full)	0.892	-0.273	-0.368	0.378 (inactive)	0.617	0.729	0.374	0.979	0.898	-0.235
COC(=O)[C@H]1COC(c2ccc(OCCCO)cc2)=N1	1.16	0.378	1.07	-0.19 (inactive)	-0.13	-0.882	-0.2	-0.576	-0.59	1.04
CCN1C(=O)[C@H]2[C@H]3[C@H](O)[C@H](O)CC(=NOCc4ccccc4)[C@H]3CC[C@H]2C1=O	0.18	-0.237	-0.278	0.462 (inactive)	0.47	0.0166	0.0741	-0.257	0.132	-0.114
Cc1ccc(S[C@]2(C(=O)NCC(F)(F)F)CC(=O)N(Cc3ccccc3Cl)[C@@H]2c2ccc(CO)cc2I)cc1	1.23	0.122	0.828	-1.34 (inactive)	-0.798	-0.457	-1.15	-0.978	-1.05	0.117
Cc1ccc(S[C@]2(C(=O)O)CC(=O)N(Cc3ccccc3)[C@@H]2c2ccc(CO)cc2I)cc1	1.17	-0.0401	0.894	-0.982 (inactive)	-0.406	-0.0099	-0.814	-0.417	-0.776	0.84
COCCCNC(=O)[C@@]1(CCS(=O)(=O)c2ccccc2)N=C(c2ccc(OCCCO)cc2)O[C@H]1c1ccccc1	1.69	1.45	1.16	0.409 (inactive)	1.12	1.29	-0.11	-0.21	0.026	0.0123

SMILES	composite z-score [1]	composite z-score [2]	composite z-score [3]	z-score [4]	composite z-score [5]	composite z-score [6]	composite z-score [7]	composite z-score [8]	composite z-score [9]	composite z-score [10]
Cc1cc2c(nc1C)CCCN2CC(C)ON=C1[C@H]2CCn3c(=O)n(-c4ccccc4)c(=O)n3[C@H]2[C@H](O)[C@@H]2O[C@H]12 (stereo not given in full)	0.508	-0.013	-0.499	-0.736 (inactive)	0.618	1.1	0.822	0.828	0.686	0.693
O=C(NN=C1C[C@@H](O)[C@@H](O)[C@@H]2[C@@H]3C(=O)N(c4cccc(Oc5ccccc5)c4)C(=O)[C@@H]3CC[C@H]12)OCc1ccccc1	0.373	0.0708	0.408	0.0933 (inactive)	-0.113	-0.281	0.116	-0.146	-0.0924	0.242
CC(CCN1CCc2nc(-c3ccccc3)c(-c3ccccc3)cc2C1)=NOC[C@@H](C)[C@H](OCc1ccccc1)C(C)C	1.42	-0.215	0.213	-0.0457 (inactive)	-1.3	-1.52	-1.15	-1.76	-1.21	0.166
C#C[C@@H]1Oc2ccccc2S(=O)(=O)N2CCC[C@H]12	-0.298	-0.105	-0.246	0.712 (inactive)	0.111	-0.859	0.304	-0.0777	0.407	0.807
CCOC(=O)NN=C1C[C@@H](O)[C@@H](O)[C@@H]2[C@@H]3C(=O)N(C[C@@H]4CCCO4)C(=O)[C@@H]3CC[C@@H]12	0.419	-0.147	-0.133	0.104 (inactive)	0.137	0.197	0.364	0.342	-0.0134	-0.0039
O=C1[C@H]2[C@H]3[C@H](O)[C@H](O)CC(=NOCc4ccccc4)[C@H]3CC[C@H]2C(=O)N1C[C@@H]1CCCO1	0.565	0.114	-0.418	0.0221 (inactive)	0.863	0.632	0.582	0.728	1.11	-0.209
CC(C)=CCCC(C)=CCON=C1[C@H]2CCn3c(=O)n(Cc4cc5c(cc4Cl)OCO5)c(=O)n3[C@H]2[C@H](O)[C@@H]2O[C@H]12	0.398	-0.277	-0.248	-0.696 (inactive)	0.427	0.173	0.984	0.677	0.472	1.27
COC(=O)[C@@]1(Cc2ccc(F)cc2)[C@@H]2C(=CC(=O)[C@H]2CC(=O)C(=O)N(C)C)CN1C(=O)c1ccccc1	0.346	1.31	0.921	-1.17 (inactive)	0.625	1.29	-0.0946	1.06	-0.251	0.637
CCN1C(=O)[C@H]2[C@H]3[C@H](O)[C@H](O)CC(=NOC(C)CN4CCCCc5nc(C)c(C)cc54)[C@@H]3CC[C@H]2C1=O (stereo not given in full)	0.438	-0.206	-0.667	0.279 (inactive)	0.471	0.606	0.78	0.756	0.78	0.834
CC(C)CON=C1[C@H]2CCn3c(=O)n(-c4ccccc4)c(=O)n3[C@H]2[C@H](O)[C@@H]2O[C@H]12	0.734	-0.217	-0.481	-0.271 (inactive)	0.229	0.298	0.481	0.532	1.2	-0.0603
CC(=O)OC[C@H]1O[C@H](CCON=C(C)CCN2CCc3nc(-c4ccccc4)c(-c4ccccc4)cc3C2)C=C[C@@H]1OC(C)=O	0.323	-0.154	0.101	0.82 (inactive)	-0.422	0.102	0.392	0.189	0.222	1.16
CCc1cc2c(nc1CC)CCN(CCC(C)=NOC[C@@H](O)[C@H]1O[C@@H]3OC(C)(C)O[C@@H]3[C@H]1O)C2	0.569	-0.54	-0.32	-0.173 (inactive)	0.123	0.175	0.352	0.285	0.453	0.963
CC(CCC(=O)OC[C@H]1O[C@H](C#Cc2ccccc2)C=C[C@@H]1Oc1ccc(C)cc1)=NO[C@@H](C)c1cn([C@H](CO)Cc2ccccc2)nn1	0.737	-0.406	-0.52	-1.62 (inactive)	0.304	-0.28	0.313	0.28	0.256	-0.146
C=CC[C@@H]1C=C[C@H](ON=C(C)CCN2CCc3nc(CC)c(CC)cc3C2)[C@@H](CO)O1	1.17	0.0057	0.386	0.00248 (inactive)	-0.0543	0.491	0.609	1.14	0.907	1.8
C=CCOC(=O)[C@H]1[C@@H]2C(=O)O[C@@H](c3ccccc3)[C@@H](c3ccccc3)N2[C@@H](c2ccc(OCCOC(=O)[C@H]3C[C@H]4C(=O)N[C@@H](Cc5ccccc5)C(=O)N4[C@H]3c3ccc(O)cc3)cc2)[C@]12C(=O)Nc1ccccc12	1.4	-0.206	-0.361	0.72 (inactive)	1.15	1.18	0.892	1.22	1.06	-1.01
